# G9a block: blocks human histone lysine methyltransferase G9a; actives 8.8% (n = 350,000); Q96KQ7; AID 504332; Potency, µM (doses to about 102 µM), for the others: top-dose activity, negative = inhibition, usual class: inhibitors; G9a H3K9 monomethylation, AlphaScreen, 2 h; note: % is set by controls: 0 for no effect and ±100 for the full control effect; nearly all actives have a fitted effect of over 75% in size
#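 AlphaScreen read-out: biotin-H3K9 peptide (500 nM) methylation by 20 nM enzyme with 20 uM SAM, 2 h at room temperature after 15 min compound preincubation; anti-monomethyl H3K9 antibody plus donor/acceptor beads, 10 min dark.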
# JMJD2A Tudor inh: inhibitors of human JMJD2A Tudor domain | O75164 | AlphaScreen JMJD2A-Tudor / H3K4me3 peptide binding | Potency, µM (doses to about 114 µM), for the others: at the top dose activity change, negative = inhibition, actives largely listed as inhibitors | actives 4.4% (n = 390,000); note: % is set by controls: 0 for no effect and ±100 for the full control effect; nearly all actives have a fitted effect of over 50% in size
# Target sequence (O75164 whole entry, looked up, the tested form may be a part): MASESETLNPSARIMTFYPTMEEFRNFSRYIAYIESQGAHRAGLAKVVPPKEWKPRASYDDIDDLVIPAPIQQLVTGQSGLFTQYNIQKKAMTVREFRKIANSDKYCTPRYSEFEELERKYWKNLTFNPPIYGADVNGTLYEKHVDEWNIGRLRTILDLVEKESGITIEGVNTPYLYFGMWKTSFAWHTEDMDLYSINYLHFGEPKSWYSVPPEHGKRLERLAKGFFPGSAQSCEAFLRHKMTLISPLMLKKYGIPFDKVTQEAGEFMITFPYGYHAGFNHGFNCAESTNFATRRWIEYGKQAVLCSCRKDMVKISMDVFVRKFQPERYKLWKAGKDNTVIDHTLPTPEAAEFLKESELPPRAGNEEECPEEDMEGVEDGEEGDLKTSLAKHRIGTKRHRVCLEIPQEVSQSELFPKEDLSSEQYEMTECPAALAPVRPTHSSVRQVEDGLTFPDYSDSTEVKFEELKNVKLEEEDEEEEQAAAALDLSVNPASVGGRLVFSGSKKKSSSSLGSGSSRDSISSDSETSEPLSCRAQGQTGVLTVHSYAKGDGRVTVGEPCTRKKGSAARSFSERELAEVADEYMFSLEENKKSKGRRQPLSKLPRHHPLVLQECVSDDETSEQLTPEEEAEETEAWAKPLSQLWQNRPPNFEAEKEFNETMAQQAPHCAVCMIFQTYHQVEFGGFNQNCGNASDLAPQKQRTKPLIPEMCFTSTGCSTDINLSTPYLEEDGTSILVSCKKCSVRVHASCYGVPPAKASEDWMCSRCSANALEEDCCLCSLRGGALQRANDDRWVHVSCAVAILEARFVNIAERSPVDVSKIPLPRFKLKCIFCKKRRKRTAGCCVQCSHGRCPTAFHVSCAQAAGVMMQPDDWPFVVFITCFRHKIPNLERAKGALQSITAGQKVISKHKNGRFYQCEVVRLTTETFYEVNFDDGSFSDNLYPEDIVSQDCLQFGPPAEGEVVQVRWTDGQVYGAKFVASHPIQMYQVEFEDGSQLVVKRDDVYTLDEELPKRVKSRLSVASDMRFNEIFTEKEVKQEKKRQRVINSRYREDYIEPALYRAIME
# L3MBTL1 inh: inhibitors of human L3MBTL1. Q9Y468. AlphaScreen L3MBTL1–H3K9me1 peptide binding. Potency, µM (highest dose often 57.1 µM), without a hit: at the top dose activity, negative = inhibition, most hits filed as inhibitors. actives 0.66% (n = 230,000); note: % is set by controls: 0 for no effect and ±100 for the full control effect; nearly all actives have a fitted effect of over 60% in size
#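 AlphaScreen proximity signal between nickel-chelate acceptor and streptavidin donor beads (final 10 ug/mL) reports binding of 50 nM L3MBTL1 to 75 nM biotin-H3 K9me1 peptide; complex incubated with compounds 30 min at room temperature; cefsulodin titration as control.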
# BAZ2B block: BAZ2B (human) inhibition. AlphaScreen BAZ2B-H3K14Ac peptide displacement. Potency, µM (doses to about 114 µM), without a hit: at the highest dose activity change, negative = inhibition, most hits filed as inhibitors. actives 4.4% (n = 360,000); note: % is set by controls: 0 for no effect and ±100 for the full control effect; nearly all actives have a fitted effect of over 60% in size
#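 AlphaScreen luminescence quantifies BAZ2B engagement of H3K14Ac peptide; the protein and biotinylated peptide are both at 50 nM final, buffer PBS pH 7.4 with 0.01% Tween-20, all steps at room temperature.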
# HP1b chromo inh: blocks HP1-beta chromodomain binding to methylated histone tails; P83916; AlphaScreen HP1-beta / biotin-H3K9me3 peptide binding; Potency, µM (top dose mostly 114 µM), without a hit: top-dose activity change, negative = inhibition, actives largely listed as inhibitors; actives 0.56% (n = 390,000); note: nearly all actives have a fitted effect of over 70% in size
#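 Compound inhibition of the preformed complex between 50 nM HP1-beta and 50 nM biotinylated H3K9me3 peptide was read by AlphaScreen. Buffer was PBS pH 7.4 with 0.01% Tween-20. Incubations ran 30 min at room temperature, with 10 ug/mL donor/acceptor beads.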
# Sfp inh: blocks B. subtilis Sfp PPTase activity | AID 1490 | Potency, µM, inactives show largest response in the series, negative = inhibition, most hits filed as inhibitors | Biochemical Sfp PPTase activity, qHTS | Q9F4F7 | actives 3.5% (n = 310,000);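 note: the enzyme is Sfp with the accession as filed and its product quenches rhodamine fluorescence; 0% = enzyme reaction without inhibitor and -100% = no enzyme wells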
#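 Fluorescence-quenching assay with 15 nM Sfp, 5 uM rhodamine-CoA and 12.5 uM BHQ-2-labelled ybbR peptide in pH 7.6 Hepes/MgCl2 buffer. Enzyme was pre-incubated with compound for 15 min at room temperature. Rate was taken from the 30-min fluorescence change (525/598 nm).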
# Active calls of the source: *; u = inconclusive; x = not tested or not shown; ! = a repeat was not active; [ ] = dose if it differs, or a comment. Most compounds without a hit are left out; they make up all but 12% or so of the library. Calls come from the whole dose curve; as a rule, active = well fitted curve in the direction sought with a large enough effect; inconclusive = small, poorly fitted or top-dose-only effect, or another doubt; inactive = no such curve, though single readings can be large; an effect the other way counts as inactive or inconclusive. Potency is the fitted concentration of half-maximal effect.
SMILES,G9a block,JMJD2A Tudor inh,L3MBTL1 inh,BAZ2B block,HP1b chromo inh,Sfp inh
C[C@@H]1C(=O)O[C@H]2C[C@@]34[C@H]5C[C@@H](C(C)(C)C)[C@]36[C@@H](OC(=O)[C@@H]6O)O[C@@]4(C(=O)O5)[C@]21O,10%,-3%,x,8%,30%,3%
CCOc1cc(C2C(C#N)=C(N)Oc3c2c(=O)oc2ccccc32)ccc1OC(=O)c1cccs1 (stereo not drawn),-19%,-21%,3%,-9%,21%,50µM*
O=NN1CCCC1c1cccnc1 (stereo not drawn),17%[59 µM],x,x,x,x,26%
C=CCC1C(=O)NC(=S)NC1=O,8.9µM*,89µM*,x,6%,-19%,50µM*
NCCCC[C@H](N[C@@H](CCc1ccccc1)C(=O)O)C(=O)N1CCC[C@H]1C(=O)O,10µM*!,-17%,4%,-4%,66%,17%
CCCCCOc1c(OC)ccc2cc(C(=O)NCc3ccc4c(c3)OCO4)c(=O)[nH]c12,36%[59 µM],x,x,x,x,-7%
O=C(CSc1nnnn1-c1ccccc1)Nc1ccc(N2CCOCC2)c(Cl)c1,13µM*,-23%,x,0%,32%,-13%
Cn1nc(-c2ccccc2)nc2c(=O)n(C)c(=O)nc1-2,x,-6%[57.1 µM],x,x,10%[57 µM],x
COc1cc(OC)c(/C=C2/C(=O)Nc3ccccc32)c(OC)c1,-4%[59 µM],x,x,x,x,x
CN1/C(=C\C=C2C(=O)NC(=O)NC2=O)C(C)(C)c2ccccc21,18%[59 µM],4%,x,-12%,37%,10%
c1ccc2c(c1)cc1ccc3cccc4ccc2c1c34,x,88%,x,x,147%,x
CN(C)[C@@H]1C(=O)C(C(N)=O)=C(O)[C@@]2(O)C(=O)C3=C(O)c4c(O)cccc4[C@@](C)(O)C3[C@H](O)C12 (stereo partly drawn),4.5µM*,3.2µM*,3.2µM*,6.3µM*,14µM*!,x
Cc1ccc(NC(=O)Cn2c(=O)cc(-c3ccccc3)c3c(C)nn(C)c32)c(Cl)c1,7%[59 µM],-19%,x,0%,50%,x
Cc1ccc(Cn2c(SCc3ccc(C(=O)NC4CCCC4)cc3)nc3ccncc32)cc1,u,-10%,x,-2%,53%,x
CCCCN1C(=O)/C(=C\c2ccco2)C(=O)N(CCc2ccccc2)C1=O,32µM*,u,u,35µM*,u,u
CC(C)(C)c1cc(O)ccc1O,4.5µM*,x,x,x,x,40µM*
Cc1ccc(C=C2C(Cl)=C(Cl)C(Cl)=C2Cl)cc1,8.9µM*,14µM*,3.2µM*,20µM*,16µM*,u
Cn1c(=O)c2c(nc(N/N=C/c3c(O)n(C4CCCCC4)c(=S)[nH]c3=O)n2C)n(C)c1=O,22µM*,79µM*,-26%,50µM*,u,71µM*
COC1(C)CC(c2ccccc2)c2c(c3ccccc3oc2=O)O1 (stereo not drawn),x,x,x,x,x,-5%
C=CCc1cccc(C=Nc2c[nH]c(=O)[nH]c2=O)c1O,-10%,40µM*,-7%,u,0%,11%
CC(=O)c1c(COC(=O)c2cccnc2)nc2ccccc2[n+]1[O-],10µM*,-9%,-1%,5%,28%,3%
NNC(=O)c1nn(-c2ccccc2)cc1O,4%,x,u,-32%,x,11%
O=c1c2ccccc2nc(/C=C/c2ccc([N+](=O)[O-])o2)n1-c1ccc(O)cc1,50µM*,-35%,u,u,18%,-14%
C[C@]12N[C@@H](Cc3ccccc31)c1ccccc12,16%[21.5 µM],x,x,x,x,-2%
COc1cc(C(=S)N2CCOCC2)cc(OC)c1OC(=O)Cc1ccccc1,45µM*,-23%,x,1%,-21%,-4%
CCN(CC)c1ccc(C=C2C(=O)NC(=S)NC2=O)cc1,7.9µM*,45µM*,-12%,50µM*,u,3.2µM*

# High-throughput results: PubChem BioAssay, National Center for Advancing Translational Sciences (NCATS)
